# According to PubChem BioAssay AID504465 (National Center for Advancing Translational Sciences (NCATS), 2011):
# About 210 (10%) of roughly 2,100 compounds were called active. Not shown: some 53% with an inconclusive outcome. The list shows a part of the results. Unmarked numbers belong to inactive results. Calls follow the shape of the dose curve; as a rule, active = well fitted inhibition curve with a large enough effect; inconclusive = small, poorly fitted or top-dose-only effect, or effect the other way; inactive = no such curve, though single readings can be large or run the other way.
# Assay: IN Cell qHTS Assay for Inhibitors of the mTORC1 Signaling Pathway in MEF (Tsc2-/-, p53-/-) Cells: Sytravon; also: nearly all actives have a fitted effect of over 60% in size;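 as to activity, negative = inhibition: plate controls were DMSO wells for no effect and 7.5 nM rapamycin full pathway inhibition for full effect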
# Conditions: phospho-rpS6 immunofluorescence, 24 h; series mostly up to 38.3 µM; activity, negative = inhibition: at the top concentration
# Procedure, shortened: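 Tsc2-/-, p53-/- MEFs (empty-vector) treated with compound 24 h at 37 degree Celsius, then fixed and stained for phospho-rpS6 Ser235/236 (Alexa-488) plus Hoechst. Reported as % positive cells, thresholds set against 7.5 nM rapamycin and DMSO wells.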
# Potency is read from the fitted curve at half-maximal effect.
SMILES,Potency,"activity, negative = inhibition"
COc1ccc(C)cc1Nc1c2c(nc3ccccc13)CCC2,7.36 µM (active),–
Cc1ccc(Cn2c(=O)n(CCCCC(=O)NCc3ccccc3Cl)c(=O)c3ccccc32)cc1,–,-34.5%
O=C(Nc1ccc(Br)cc1)c1ccc(F)c(S(=O)(=O)N2CCc3ccccc32)c1,–,6.25%
CCOc1ccc(NC(=O)Cn2c(=O)cc(C)c3c(C)nn(C)c32)cc1,–,-14.9%
CC1=C(c2ccc(C)c(C)c2)S(=O)(=O)N(Cc2ccc(C(=O)Nc3cc(F)ccc3F)cc2)C1=O,–,-0.206%
O=C(Cn1c(=O)c2cccn2c2ccc(F)cc21)NCc1cccc(Cl)c1,–,-24.6%
COc1ccc(C(=O)Nc2ccc3oc(-c4ccc5ccccc5c4)nc3c2)cc1Br,13.1 µM (active),–
CCCN(CCC)CC(O)Cn1cc(/C=C/C(=O)c2ccc(OCC)cc2)c2ccccc21 (stereo not given),14.7 µM (active),–
CCC(C)NC(=O)CCCn1c(=O)c2cccn2c2ccccc21 (stereo not given),–,-18.8%
CCCC1=Nc2cc(C(=O)NCCOC)ccc2Sc2ccccc21,–,-6.5%
CCOc1ccc(-n2nc(CO)c(C(=O)NCc3cccs3)n2)cc1,–,-14%
CCOC(=O)C(Cc1c[nH]c2ccccc12)NC(=O)COc1ccc(Cl)cc1 (stereo not given),–,0%
CC(C)Oc1ccc(CNC(=O)CCn2c(=O)c3cccn3c3ccc(F)cc32)cc1,–,-9.57%
O=C(Nc1cccs1)Nc1cc(C(F)(F)F)ccc1Cl,9.27 µM (active),–
O=C1CC(c2c(F)cccc2Cl)c2c(ccc3ccccc23)N1 (stereo not given),–,2%
Cc1ccc(S(=O)(=O)C2(C(=O)Nc3ccc(C(C)C)cc3)CC2)cc1,–,23.2%
Cc1ccccc1Nc1c(-c2ccc(Cl)s2)nc2cccc(C)n12,–,15.5%
COc1ccc(NC(=O)c2c(C)oc3ccc(O)c(CN4CCC(C)CC4)c23)cc1Cl,13.1 µM (active),–
COc1ccccc1C1C(C(=O)Nc2ccccc2)=C(C)Nc2nc(-c3ccccc3)nn21 (stereo not given),–,45.8%
COc1ccc(Cn2c(C(=O)O)c(CNCCc3ccco3)c3ccc(OC)cc32)cc1,–,-26.7%
CC(Sc1nc2c([nH]c3ccccc32)c(=O)n1-c1ccccc1)c1ccccc1 (stereo not given),–,-0.445%
CCOc1ccc(S(=O)(=O)N(C(=O)c2ccncc2)c2ccc3oc(C)c(C(=O)OC)c3c2)cc1,3.29 µM (active),–
Cc1nn(-c2ccc(N3CCOCC3)nn2)c(C)c1CCC(=O)NCc1ccccc1F,–,-3.08%
CCCCS(=O)(=O)c1oc(-c2cccs2)nc1S(=O)(=O)c1ccc(F)cc1,3.69 µM (active),–
N#Cc1ccccc1S(=O)(=O)N1CCC(Oc2ccc(-n3cnnn3)cc2)CC1,–,-17.1%

SMILES,Potency,"activity, negative = inhibition"
Cc1cccc(NS(=O)(=O)c2ccc3[nH]c4c(c3c2)CCCCCC4)c1,–,-4.07%
Cc1cccc(OCC(=O)N(Cc2ccc(C(C)(C)C)cc2)Cc2ccco2)c1,–,-18.6%
COc1ccc(Nc2cc(C)nc3c(C)c(C)ccc23)cc1,–,0%
CCOCc1cc(CN2CCN(c3cccc(C(F)(F)F)c3)CC2)c(O)c2ncccc12,–,-28%
COCCn1c(=N)c(C(=O)NCc2ccco2)cc2c(=O)n3cc(C)ccc3nc21,13.1 µM (active),–
COc1ccc(N2CCN(C(=O)CSCc3ccc(C)cc3)CC2)cc1,–,6.25%
O=C(Nc1nnc(SCc2cc(=O)c3ccccc3[nH]2)s1)c1ccccc1,–,-6.25%
COc1ccc(C(=O)Nc2cc(-c3nc4ccccc4s3)ccc2OC)cc1,–,-10.3%
CCOC(=O)c1c(C)oc2nc(C)nc(NCc3ccc(Cl)cc3)c12,–,-2.13%
COc1cccc(-n2c(SCc3cccc(C)c3)nc3c([nH]c4ccccc43)c2=O)c1,–,-10.7%
C=CCc1cccc2cc(-c3nc4ccc(C)cc4[nH]3)c(=O)oc12,–,-4.54%
CCOc1ccccc1C(=O)N(Cc1ccco1)Cc1ccccc1F,–,-13.7%
COc1ccc(-c2nc(S(=O)(=O)c3ccc(C)cc3)c(N3CCCCC3)o2)cc1,13.1 µM (active),–
COc1ccc(N(Cc2ccccc2)C(=O)c2nc(S(C)(=O)=O)ncc2Cl)cc1,2.33 µM (active),–
Clc1ccc(-n2ncc3c(NC4CCCC4)ncnc32)cc1,–,6.25%
Cc1nc2scc(C)n2c(=O)c1S(=O)(=O)Nc1ccc(N2CCN(S(C)(=O)=O)CC2)cc1,–,25.4%
Cc1nc2nncn2c(NCc2ccc(Cl)cc2)c1C,–,-6.25%
COc1ccc(N2CCN(CCCNC(=O)c3cc(Nc4ccccc4OC)nc4ccccc34)CC2)cc1,–,0%
CCOc1ccc(NC(=O)c2nc(S(=O)(=O)Cc3ccccc3F)ncc2Cl)cc1,3.69 µM (active),–
CCc1ccc(NC(=O)C2CCCN(S(=O)(=O)c3c(C)noc3/C=C/N(C)C)C2)cc1 (stereo not given),–,-15.8%
Cc1ccc(NC(=O)c2nc(S(=O)(=O)Cc3ccc(F)cc3)ncc2Cl)cc1C,1.65 µM (active),–
COc1ccc(NC(=O)CCn2cnc3onc(-c4ccc(F)cc4)c3c2=O)cc1OC,–,-9.75%
CCCN1CCN(CCCNC(=O)c2ccc3c(c2)sc2nc(-c4ccc(OCC)cc4)cn23)CC1,1.85 µM (active),–
Cc1ccc(OCC(=O)NCC2(N3CCN(C)CC3)CCCCC2)cc1,–,-19.1%
COc1ccc(-c2nc3cc(C(C)C)ccc3o2)cc1NC(=O)c1ccccc1[N+](=O)[O-],–,-22.3%
